# PubChem BioAssay (Tox21)
# Results filed as inconclusive are left out. A number with no mark means an inactive call. Active and inactive are the calls of the source. Calls follow the shape of the dose curve; as a rule, active = well fitted inhibition curve with a large enough effect in the repeat runs; inconclusive = weak or mixed curves; inactive = flat fitted curve, though single readings scatter.
# Target: Voltage-gated inwardly rectifying potassium channel KCNH2 (Homo sapiens) (UniProt Q12809)
# Test: Human Ether-a-go-go-Related Gene (hERG) channel small molecule antagonists: fluorescence cell-based qHTS assay (AID 1671200); also: nearly all actives have a fitted effect of over 50% in size;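 as to activity change, negative = inhibition: hERG-expressing U2OS cells given a thallium stimulus after FluxOR II dye loading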
# Details: hERG-U2OS cells, FluxOR thallium flux fluorescence; series mostly up to 76.8 µM; activity change, negative = inhibition: at the top concentration
# In short: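 First, 1000 cells per well are seeded and cultured overnight at 37 C. Next, FluxOR II dye is loaded for 1 h at room temperature, protected from light. After 10 more minutes, stimulus is added and fluorescence is read.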
# % is scaled to controls: 0 for no effect and ±100 for the full control effect; potency is read from the fitted curve at half-maximal effect.
# Sequence of Voltage-gated inwardly rectifying potassium channel KCNH2 (Homo sapiens) (Q12809 whole entry, looked up): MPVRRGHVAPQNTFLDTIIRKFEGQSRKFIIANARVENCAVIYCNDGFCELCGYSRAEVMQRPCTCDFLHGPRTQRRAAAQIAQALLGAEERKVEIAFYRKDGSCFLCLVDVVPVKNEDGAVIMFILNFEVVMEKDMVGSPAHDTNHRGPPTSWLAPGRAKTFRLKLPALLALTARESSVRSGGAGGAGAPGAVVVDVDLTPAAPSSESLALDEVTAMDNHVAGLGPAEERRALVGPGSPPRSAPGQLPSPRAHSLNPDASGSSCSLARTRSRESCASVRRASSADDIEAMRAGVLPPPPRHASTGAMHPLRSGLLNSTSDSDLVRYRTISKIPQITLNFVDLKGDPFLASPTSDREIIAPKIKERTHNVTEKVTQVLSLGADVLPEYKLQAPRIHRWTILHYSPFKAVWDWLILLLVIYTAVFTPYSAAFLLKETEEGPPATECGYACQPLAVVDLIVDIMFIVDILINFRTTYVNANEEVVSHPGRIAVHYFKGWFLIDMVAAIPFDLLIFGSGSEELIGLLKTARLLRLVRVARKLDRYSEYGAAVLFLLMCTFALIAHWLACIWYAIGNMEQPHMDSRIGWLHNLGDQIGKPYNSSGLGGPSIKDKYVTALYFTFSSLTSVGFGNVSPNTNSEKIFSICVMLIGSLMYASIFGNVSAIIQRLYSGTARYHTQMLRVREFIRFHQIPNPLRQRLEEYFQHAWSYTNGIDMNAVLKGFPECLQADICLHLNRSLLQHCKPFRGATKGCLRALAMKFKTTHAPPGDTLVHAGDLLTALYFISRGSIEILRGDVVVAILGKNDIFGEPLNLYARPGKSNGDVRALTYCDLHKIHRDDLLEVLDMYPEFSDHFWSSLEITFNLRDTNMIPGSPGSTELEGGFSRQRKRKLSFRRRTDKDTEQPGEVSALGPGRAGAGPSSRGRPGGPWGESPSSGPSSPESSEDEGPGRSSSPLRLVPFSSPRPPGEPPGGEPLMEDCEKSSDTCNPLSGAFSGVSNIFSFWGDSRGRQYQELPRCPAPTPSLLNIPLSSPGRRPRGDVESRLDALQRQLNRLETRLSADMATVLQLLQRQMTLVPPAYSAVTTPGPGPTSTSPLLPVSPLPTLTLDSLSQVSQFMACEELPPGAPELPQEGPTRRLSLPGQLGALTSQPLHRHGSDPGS
Structure (SMILES),"activity change, negative = inhibition",Potency
Nc1ccc(F)c([N+](=O)[O-])c1,-3.61%,
CC1(C)[C@H](C(=O)OCc2cccc(Oc3ccccc3)c2)[C@@H]1C=C(Cl)Cl,12.5%,
C/C=C/C(=O)C1=C(C)C=CCC1(C)C,-8.02%,
CCC(C)(C)c1ccc(CC(C)CN2C[C@@H](C)O[C@@H](C)C2)cc1 (stereo partly drawn),,9.52 µM (active)
O=C(c1ccccc1)c1ccc(Cl)cc1,-11%,
NCc1cccc(C2CCN(C(=O)c3ccc(C#Cc4ccccc4F)o3)CC2)c1,,11 µM (active)
CC(C)(c1ccc(Oc2ccc(N)cc2)cc1)c1ccc(Oc2ccc(N)cc2)cc1,-9.21%,
Nc1ccc(Oc2cccc(Oc3ccc(N)cc3)c2)cc1,-11.2%,
CCN(CC)c1ccc(C=O)c(O)c1,3.4%,
Cc1ccc(C=O)cc1,4.14% [at 35.3 µM],
CC(=O)CC(N)=O,3.11%,
CCOC=C(C(=O)OCC)C(=O)OCC,3.35%,
[Cl][Eu]([Cl])[Cl],-6.54%,
C/C(=C\c1ccc(C(=O)O)cc1)c1ccc2c(c1)C(C)(C)CCC2(C)C,-2.63% [at 35.3 µM],
CCCCCCCCc1ccc(Nc2ccc(CCCCCCCC)cc2)cc1,-10.4% [at 35.3 µM],
c1ccc(C[P+](c2ccccc2)(c2ccccc2)c2ccccc2)cc1,,3.09 µM (active)
CCc1cccc(CC)c1,-2.22%,
O=C1OC2(c3ccccc31)c1ccc(O)c(Br)c1Oc1c2ccc(O)c1Br,,34.7 µM (active)
c1ccc2occc2c1,1.79%,
NC(=O)c1ccccc1Cl,-2.27%,
O=S(=O)(c1ccc(OCc2ccccc2)cc1)c1ccccc1O,-3.56%,
C=Cc1ccc(O)c(OC)c1,4.56%,
CCOc1ccc([N+](=O)[O-])cc1,-26.8%,
